About 14,000 (4.5%) of roughly 310,000 compounds showed an effect of 50% or more. Effects have a minus sign here. Only a selection was taken, and strong results are over-represented in it overall.
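Further: peak tail current of the secondary pulse compared with the same well before compound.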

The target of the experiment is human ether-à-go-go-related gene (hERG) potassium channel (human, UniProt Q12809). Kind of experiment: primary screen, population patch clamp on CHO cells stably expressing hERG; higher = less effect of the substance.
human ether-à-go-go-related gene (hERG) potassium channel, sequence (Q12809 whole entry, looked up): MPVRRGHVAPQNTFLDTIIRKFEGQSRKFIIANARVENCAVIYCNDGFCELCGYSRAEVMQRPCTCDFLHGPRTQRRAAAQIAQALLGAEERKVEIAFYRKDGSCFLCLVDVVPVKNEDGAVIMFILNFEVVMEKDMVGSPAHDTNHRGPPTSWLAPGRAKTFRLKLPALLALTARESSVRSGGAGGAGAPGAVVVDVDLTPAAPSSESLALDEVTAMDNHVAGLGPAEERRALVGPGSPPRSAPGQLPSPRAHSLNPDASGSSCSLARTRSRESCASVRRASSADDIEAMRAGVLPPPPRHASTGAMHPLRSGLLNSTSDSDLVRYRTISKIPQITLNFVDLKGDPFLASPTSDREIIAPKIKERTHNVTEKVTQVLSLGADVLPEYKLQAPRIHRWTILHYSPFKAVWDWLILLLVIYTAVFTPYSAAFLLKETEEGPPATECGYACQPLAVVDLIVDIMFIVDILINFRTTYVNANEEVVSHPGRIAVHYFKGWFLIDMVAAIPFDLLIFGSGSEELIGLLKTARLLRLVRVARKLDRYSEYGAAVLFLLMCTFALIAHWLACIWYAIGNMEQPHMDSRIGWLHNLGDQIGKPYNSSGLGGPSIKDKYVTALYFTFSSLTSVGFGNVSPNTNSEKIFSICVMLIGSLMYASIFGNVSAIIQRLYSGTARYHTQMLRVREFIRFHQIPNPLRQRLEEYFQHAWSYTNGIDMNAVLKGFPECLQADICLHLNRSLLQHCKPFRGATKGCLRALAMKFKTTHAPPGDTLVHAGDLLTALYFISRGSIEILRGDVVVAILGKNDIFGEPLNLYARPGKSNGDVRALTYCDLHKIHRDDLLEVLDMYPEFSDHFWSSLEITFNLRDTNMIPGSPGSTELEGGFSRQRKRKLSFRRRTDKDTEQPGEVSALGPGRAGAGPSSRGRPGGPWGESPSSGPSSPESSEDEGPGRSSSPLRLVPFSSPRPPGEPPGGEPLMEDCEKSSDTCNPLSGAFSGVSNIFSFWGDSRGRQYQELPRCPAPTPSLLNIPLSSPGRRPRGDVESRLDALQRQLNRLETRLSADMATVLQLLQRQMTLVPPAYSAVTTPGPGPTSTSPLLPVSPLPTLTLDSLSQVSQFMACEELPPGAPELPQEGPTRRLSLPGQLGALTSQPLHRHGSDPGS
For the molecule `CC1CCN(S(=O)(=O)c2cccc(C(=O)Nc3ccccn3)c2)CC1`, the “hERG current change (%, negative = inhibition) at 10uM” value is on record as -22.1%. Next, `COc1ccc(NC(=O)C23CC4CC(C2)CC(n2cnc(Br)n2)(C4)C3)cc1OC`: -2.41%. `CCOC(=O)C1(CCc2ccccc2)CCN(C(=O)Cc2nonc2C)CC1`: the “hERG current change (%, negative = inhibition) at 10uM” value is listed as -21.4%. For the molecule `Cc1ccccc1Cn1cc(/C=N/n2cnnc2)c2ccccc21`, the “hERG current change (%, negative = inhibition) at 10uM” value was 14.8%. Regarding `CC1(C)NC(=O)N(CC(=O)N2CCCC(C(F)(F)F)C2)C1=O` (centres unmarked), the “hERG current change (%, negative = inhibition) at 10uM” value is listed as 10.4%.

As for `COc1ccc(CC(=O)Nc2c3c(nn2-c2cccc(Cl)c2)CS(=O)(=O)C3)cc1`, the “hERG current change (%, negative = inhibition) at 10uM” value is reported as -51.7%. In the case of `Cc1ccc(OCC(=O)N(C)CC(=O)Nc2ccccc2Cl)c([N+](=O)[O-])n1`, the “hERG current change (%, negative = inhibition) at 10uM” value was -16.7%. For the molecule `Cc1cc(N2CCN(c3ccc(F)cc3)CC2)nc2cc(O)ccc12`, the “hERG current change (%, negative = inhibition) at 10uM” value was -75.9%. Regarding `NC(=O)[C@H]1CC2(CC(c3cccc(NC(=O)[C@H]4CCC(=O)N4)c3)=NO2)CN1C(=O)c1ccccc1C(=O)c1ccccc1` (some centres unmarked), the “hERG current change (%, negative = inhibition) at 10uM” value turned out to be 14.7%. `COCCn1cnnc1SCC(=O)Nc1cccc(S(=O)(=O)N2CCCCCC2)c1`: the “hERG current change (%, negative = inhibition) at 10uM” value is given as -60.3%. As to `O=C(CNC(=O)Cc1ccc(Cl)cc1)NCC(=O)N1CCCCC1`, the “hERG current change (%, negative = inhibition) at 10uM” value is listed as 17.9%. For `COc1ccc(C2=NN(C(C#N)c3ccc(OC)c(OC)c3)C(c3ccccc3)C2)cc1` (centres unmarked), the “hERG current change (%, negative = inhibition) at 10uM” value is reported as 23.8%. Next, `Cc1ccc(N(Cc2ccccc2)C(=O)c2cc(S(=O)(=O)N3CCOCC3)ccc2N2CCCC2)cc1`: 5.59%. Consider `Cc1ccc(S(=O)(=O)Nc2ccc(C(=O)N3CCCC3)cc2)cc1`, for which the “hERG current change (%, negative = inhibition) at 10uM” value is on record as -0.474%. `CC(C)C(=O)N1CCC(n2nccc2NC(=O)CCc2ccccc2)CC1`: the “hERG current change (%, negative = inhibition) at 10uM” value worked out at 18.7%.

Turning to `CCN(CC(=O)Nc1ccc(OC)cc1)C(=O)c1cc(-c2cccs2)nn1-c1ccccc1`, the “hERG current change (%, negative = inhibition) at 10uM” value was -15.4%. Regarding `O=C(CSc1ccccc1)N1CCN(S(=O)(=O)c2ccccc2F)CC1`, the “hERG current change (%, negative = inhibition) at 10uM” value was found to be -23.9%. As to `Cc1[nH]c2ccccc2c1C(=O)NS(=O)(=O)Nc1ccccc1`, the “hERG current change (%, negative = inhibition) at 10uM” value was 9.15%. Regarding `Cc1ccnc(NC(=O)c2cccc(S(=O)(=O)N3CCCc4ccccc43)c2)c1`, the “hERG current change (%, negative = inhibition) at 10uM” value amounted to -1.95%. On to `COc1ccccc1CNC(=O)CSc1ccc(Br)cc1`, for which the “hERG current change (%, negative = inhibition) at 10uM” value is -3.01%.

On to `COc1ccc(F)cc1C(=O)C1CCCN(Cc2ccc3c(c2)OCCO3)C1` (centres unmarked), for which the “hERG current change (%, negative = inhibition) at 10uM” value is -54.3%. In the case of `CN1CCN(C(=O)c2ccc3c(c2)NC(=O)C(N2CCOCC2)S3)CC1` (centres unmarked), the “hERG current change (%, negative = inhibition) at 10uM” value came to 3.85%. For the molecule `Cn1c(CNC(=O)OC(C)(C)C)nnc1SCC(=O)N1CCOCC1`, the “hERG current change (%, negative = inhibition) at 10uM” value is on record as 8.91%. `c1ccc(CCNc2ncnc3c2cnn3-c2ccccc2)cc1`: the “hERG current change (%, negative = inhibition) at 10uM” value is reported as -40.5%. Take `CCCCN(CC)CCNC(=O)c1cc2c(C)nc3ccccc3c2o1`: the “hERG current change (%, negative = inhibition) at 10uM” value was -53.5%. The value for `CCn1c(=S)ccc2ccc(OC)cc21` was -0.453%. Turning to `COc1ccc(CCn2c(C)nc3c(c(=O)c4ccccc4n3C)c2=O)cc1`, the “hERG current change (%, negative = inhibition) at 10uM” value is -61.4%. For `COc1ccc(OC)c(N)c1.Cl`, the “hERG current change (%, negative = inhibition) at 10uM” value is recorded as 20.5%.

As for `CCCCCCNC(=O)N[C@H](Cc1ccc(O)cc1)C(=O)NCCC[C@H]1CN2C(=NC[C@H]2CCC)N1CC1CCC1`, the “hERG current change (%, negative = inhibition) at 10uM” value was 9.27%.

For the molecule `O=C(c1ccco1)N1CCCN(Cc2nc(Cc3ccccc3)no2)CC1`, the “hERG current change (%, negative = inhibition) at 10uM” value is on record as -25.8%. For `O=C(CCC(=O)c1ccc(F)cc1)NC1CCCN(Cc2ccccc2F)C1` (centres unmarked), the “hERG current change (%, negative = inhibition) at 10uM” value is on record as -19.4%.

For `CC(=O)Oc1ccc(C(=O)Nc2cccc3c2CCCC3)cc1`, the “hERG current change (%, negative = inhibition) at 10uM” value is 10.4%. Next, `O=C(COC(=O)c1ccc([N+](=O)[O-])cc1)Nc1cccnc1Cl`: -1.85%; `CCCCCC(=O)Nc1ccc(N2CCN(CC)CC2)c(Cl)c1`: -71.5%; `Oc1ccc(/C(Cc2ccccn2)=N\Nc2ccccc2)c(O)c1`: 8.76%. `CCOC(=O)c1cc2[nH]c3ccccc3c2[n+](-c2ccc([N+](=O)[O-])cc2)c1C.[Cl-]`: the “hERG current change (%, negative = inhibition) at 10uM” value was -77.8%. In the case of `COc1ccc(-n2c3c(cc(C(=O)NCc4ccco4)c2=O)C(=O)CC(C)(C)C3)cc1`, the “hERG current change (%, negative = inhibition) at 10uM” value is on record as -56.6%.

For the molecule `CCCc1nc(-c2ccc(-c3ccc(F)cc3)cc2)no1`, the “hERG current change (%, negative = inhibition) at 10uM” value is on record as 7.85%.

For `CN(C)CCOCCSc1ccc(Cl)cc1.O=C(O)C(=O)O`, the “hERG current change (%, negative = inhibition) at 10uM” value is -37.3%. Next, `COc1ccc(C(=O)NC(=S)Nc2cccc3nc(C)ccc23)cc1OC`: 8.45%. Regarding `CCCn1c(SCC(=O)Nc2ccccc2-c2ccccc2)nnc1-c1ccoc1C`, the “hERG current change (%, negative = inhibition) at 10uM” value was -26%. Next, `Cn1cc(CN2CCC(n3nccc3NC(=O)c3ccccc3Cl)CC2)c2ccccc21`: -68.6%; `COC(=O)COc1ccc(-c2nccc(-c3ccccn3)n2)cc1`: 13.3%; `CC(C)CN1CCC(=O)N(CCSc2ccccc2)CC1`: -15.4%.

Consider `CCOC(=O)c1c(NC(C)=O)sc2c(OCC(O)CN(CC)CC)c(Br)ccc12` (centres unmarked), for which the “hERG current change (%, negative = inhibition) at 10uM” value is given as -51.3%.

On to `O=C(CSc1nc2ccccc2n1Cc1ccccc1)N/N=C/c1ccccc1C(=O)O`, for which the “hERG current change (%, negative = inhibition) at 10uM” value was -0.979%. Consider `O=C1c2ccccc2C(=O)N1CC(O)COc1ccc(Br)cc1` (centres unmarked), for which the “hERG current change (%, negative = inhibition) at 10uM” value was found to be -1.51%. Take `N#CCCn1cc(C=C2C(=O)NC(=O)NC2=O)c(-c2ccccc2)n1`: the “hERG current change (%, negative = inhibition) at 10uM” value was 25.2%. Regarding `Cc1ccc(-c2nc(CS(=O)(=O)CC(=O)N3CCc4ccccc4C3)c(C)o2)cc1`, the “hERG current change (%, negative = inhibition) at 10uM” value was determined as -16%. Turning to `COc1ccc(C(=O)CCC(=O)N2CCN(c3ccc([N+](=O)[O-])cc3)CC2)cc1`, the “hERG current change (%, negative = inhibition) at 10uM” value is on record as -63.8%. The value for `CCOC(=O)C1=C(COC(=O)c2cccc(N(C)C)c2)NC(=O)NC1C` (centres unmarked) was 2.49%.

As for `CC(=O)N1CCN(c2ccc(NC(=O)c3ccc(C(C)(C)C)cc3)cc2)CC1`, the “hERG current change (%, negative = inhibition) at 10uM” value is reported as 0.16%. `CSCC(NS(=O)(=O)c1ccc(C)cc1)C(=O)O` (centres unmarked): the “hERG current change (%, negative = inhibition) at 10uM” value is given as 8.98%.

Source of the values: publication PMC4336329 (PLoS ONE, 2015).
